Assay outcomes (PubChem)
Sampled rows, rich in hits. Any-hit rate of the full collection: about 19%.
KB-3-1 tox – qHTS assay for MDR1-selective chemotherapeutics: Primary screen using the parental adenocarcinoma cell KB-3-1. KB-3-1 viability, CellTiter-Glo ATP luminescence, 72 h. Potency, µM (highest dose often 46.1 µM), hits mostly cytotoxic. 400,000 tested, 1.4% active; further: nearly all actives have a fitted effect of over 60% in size
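72 h, 37 °C compound treatment of KB-3-1 parental cells; CellTiter-Glo added, 10 min, luminescence read. Data corrected against DMSO-only plates and normalized before curve fitting.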
KB-V1 MDR tox – qHTS assay for MDR1-selective chemotherapeutics: Primary screen using the drug-selected MDR subline cells KB-V1; KB-V1 MDR cells viability, CellTiter-Glo, 72 h; Potency, µM (top dose mostly 46.1 µM), hits mostly cytotoxic; 400,000 tested, 3.4% active; further: nearly all actives have a fitted effect of over 60% in size
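In this primary screen, KB-V1 cells overexpressing P-gp are incubated with library compounds (lowest to highest concentration) for 72 h at 37 degrees C before a luminescent ATP viability read.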
TDP1 cell noCPT – qHTS for Inhibitors of human tyrosyl-DNA phosphodiesterase 1 (TDP1): qHTS in cells in absence of CPT. DT40 Tdp1-/- hTDP1 cells, no CPT, ATP luminescence, 48 h. Potency, µM (highest dose often 46.2 µM), inactives show top-dose activity change, negative = growth inhibition, most hits filed as inhibitors. 420,000 tested, 15% active; further: nearly all actives have a fitted effect of over 55% in size
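Camptothecin absent (DMSO only). Human TDP1-complemented DT40 knockout cells, 400 cells/well, 37 °C for minimum 48 hr; ATP measured via CellTiter-Glo, 30 min dark incubation, luminescence.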
HT1080NT lethal – qHTS for induction of synthetic lethality in tumor cells producing 2HG: qHTS for the HT-1080-NT fibrosarcoma cell line | AID 686970, 2013 | HT-1080-NT fibrosarcoma viability, CellTiter-Glo ATP luminescence, 48 h | 360,000 tested, 1.6% active | Potency, µM (titrated, usually from 46.1 µM), inactives show at the highest dose activity, negative = less viability, hits mostly cytotoxic;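 further: NT is the 2HG producing partner of a matched IDH1 knockdown line; 0% = DMSO-treated cells and -100% = media-only wells without cells; nearly all actives have a fitted effect of over 55% in size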
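Toxicity toward the 2HG-producing NT line was scored as %Activity, normalised to DMSO and no-cell wells, from CellTiter-Glo luminescence after 48 hours' treatment.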
TDP1 cell CPT – qHTS for Inhibitors of human tyrosyl-DNA phosphodiesterase 1 (TDP1): qHTS in cells in presence of CPT. chicken DT40 Tdp1-/-;hTDP1 cells + 20 nM CPT, ATP luminescence, 48 h. Potency, µM (doses to about 46.2 µM), for inactives: top-dose activity change, negative = growth inhibition, most hits filed as inhibitors. 420,000 tested, 12% active. AID 686979, 2013; further: nearly all actives have a fitted effect of over 55% in size
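Chicken DT40 Tdp1-/- cells complemented with human TDP1, 400 cells/well, exposed to compounds plus 20 nM camptothecin for at least 48 h at 37 C; viability read as ATP content by CellTiter-Glo luminescence.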
HT1080 IDH1KD tx – qHTS for induction of synthetic lethality in tumor cells producing 2HG: qHTS for the HT-1080-IDH1KD cell line; Potency, µM (highest dose often 46.1 µM), inactives show at the highest dose activity, negative = toxicity, most hits filed as cytotoxic; AID 686971, 2013; HT-1080 IDH1 knockdown viability, ATP luminescence, 48 h; 360,000 tested, 2% active;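 further: 0% = DMSO wells and -100% = cell-free medium wells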
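After a 2 h attachment period, IDH1KD HT-1080 cells took pin-transferred compound for 48 h at 37 °C; ATP-based luminescence after 10 min room-temperature reagent incubation reported viability.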
* marks the source's active call; other numbers are inactive results; i = inactive; ? = inconclusive; . = no result shown; [ ] = remark or other dose. The call rests on the fitted dose curve; in most records, active means well fitted curve in the direction sought with a large enough effect; inconclusive means small, poorly fitted or top-dose-only effect, or another doubt; inactive means no such curve, though single readings can be large; an effect the other way counts as inactive or inconclusive. Unless noted, on the % scale 0 is the no-effect control and ±100 the full control effect; potency means the concentration at half of the fitted maximal effect.

SMILES	KB-3-1 tox	KB-V1 MDR tox	TDP1 cell noCPT	HT1080NT lethal	TDP1 cell CPT	HT1080 IDH1KD tx
Cn1c(CCN2CCN(c3ccccn3)CC2)nc2cc(NC(=O)COc3ccccc3)ccc21	i	i	26µM*	-18%	?	-3%
CCCNC(=O)c1cc2c(c(-c3cccc(-c4ccc(F)cc4)c3)n1)[C@@H](CCO)N(S(=O)C(C)(C)C)C2 (stereo partly drawn)	i	?	?	?	?	?
Cc1onc(-c2ccccc2)c1C(=O)NCC(O)c1ccccc1 (stereo not drawn)	i	i	-13%	4%	2%	4%
CCOC(=O)c1cc2c(ccn2-c2ccc(F)cc2)n1CC(=O)N(CC)CC	i	i	23µM*	-8%	?	-16%
CCN(CC)CCOc1ccc2c(c1)C(=O)c1cc(OCCN(CC)CC)ccc1-2	.	.	10µM*	.	15µM*	.
CCOC(=O)N1CCN(S(=O)(=O)c2ccc(F)c(C(=O)Nc3cc(C)cc(C)c3)c2)CC1	i	i	-29%	15%	0%	-3%
OCC(O)COc1cccc2ccccc12 (stereo not drawn)	.	.	0%	.	0%	.
S=C(Nc1ccccc1Cl)N1CCCCCC1	i	i	-14%	24%	-19%	8%
Cc1cccc(NC(=O)C2CCN(c3nnc(C)c4c(C)n(-c5ccccc5)nc34)CC2)c1C	.	.	14%	.	-16%	.
CCc1ccc(-n2c(=O)c3ccc(C(=O)NCCc4ccccc4)cc3n(CC(N)=O)c2=O)cc1	i	?	21µM*	11%	?	14%
CCC1CN(C(=O)N2CCC(C(=O)NCc3ccc(N(C)C)cc3)CC2)c2ccccc2O1 (stereo not drawn)	.	.	?	.	16µM*	.
CN1CCN(C(=O)C(=O)Nc2c3c(nn2-c2cccc(Cl)c2)CSC3)CC1	i	i	-5%	.	0%	.
O=C(OCc1ccccc1)N1CCC2CC1c1ccc(-c3cccc(F)c3)cc12 (stereo not drawn)	i	?	?	0%	?	-14%
CCCNC(=O)Cn1c(=O)cnc2ccccc21	i	?	-22%	25%	-4%	17%
CCCCSc1nc(SCC(=O)NCc2ccco2)c2c3c(sc2n1)COC(C)(CC)C3 (stereo not drawn)	i	i	-6%	1%	-1%	-3%
COc1ccc(N2CCN(CCCNC(=O)c3ccc(CS(=O)(=O)c4ccc(OC)cc4)o3)CC2)cc1	i	i	?	0%	?	-1%
CC(=O)N1CCc2cc(S(=O)(=O)CCC(=O)NCCc3ccc(Cl)cc3)ccc21	?	i	?	-19%	?	-4%
Cc1ccc(Cc2c(-c3ccccc3)nc3cc(C)ccn23)cc1	i	i	18µM*	-3%	16µM*	-12%
CCCC[C@@H]1CNC(=S)N1CCc1cccc2ccccc12	i	i	18µM*	-1%	?	9%
CC1=C(c2ccc(C(C)C)cc2)S(=O)(=O)N=C1N1CCC(C(=O)NCCc2ccco2)CC1	i	i	?	.	23µM*	.
Cc1ccc(CCNc2nc3c(S(=O)(=O)c4ccccc4)nnn3c3ccsc23)cc1	i	i	?	.	-22%	.
Cc1ccc(SCc2[nH]nc3c2C2(CCSCC2)C(C#N)=C(N)O3)cc1	i	?	-25%	-11%	-11%	?
COc1ccc(-c2coc3c(C(=O)NCCN(C)C)cccc23)c(C)c1	?	i	?	26µM*	?	16µM*
COCc1cc(C)nc2sc(C(=O)Nc3cc(C)ccc3F)c(N)c12	.	.	?	.	-14%	.
O=C(NCc1ccc(Cl)cc1)C(=O)NCC(c1ccco1)S(=O)(=O)c1cccs1 (stereo not drawn)	i	i	?	.	?	.
SMILES	KB-3-1 tox	KB-V1 MDR tox	TDP1 cell noCPT	HT1080NT lethal	TDP1 cell CPT	HT1080 IDH1KD tx
O=C(CCCOc1ccc(Cl)cc1Cl)N/N=C/c1ccccc1O	i	i	5.2µM*	?	5.2µM*	?
CC(=O)c1cccc(NC(=O)CSc2nc(C3CC3)nc3ccccc23)c1	i	?	16µM*	?	?	?
O=C(NC1CCCCC1)c1cccc2c1C(=O)c1ccc(-c3ccc(OC(F)(F)F)cc3)cc1S2(=O)=O	i	i	9.2µM*	4%	9.2µM*	2%
Cc1ccc(C23CC4CC(CC(C(=O)N5CCN(C)CC5)(C4)C2)C3)cc1	?	?	?	-16%	?	1%
Oc1ccc(Nc2ccnc3cc(Cl)ccc23)cc1	i	i	21µM*	-11%	?	-24%
O=C(c1cc2n(n1)C(C(F)(F)F)CC(c1ccco1)N2)N1CCN(c2ccccn2)CC1 (stereo not drawn)	i	i	26µM*	-1%	?	-4%
C=CCn1c(SCC(C)=O)nc2scc(-c3ccco3)c2c1=O	i	i	13µM*	-7%	?	-4%
CCCCn1c(SCC(=O)NCc2ccco2)nc2ccccc2c1=O	i	i	-23%	-4%	?	0%
COc1ccc(-c2ccc(CN3C(C(C)C)C(=O)N(Cc4cn(CCC5OCCO5)nn4)CCS3(=O)=O)cc2)cc1OC (stereo not drawn)	i	i	-9%	-1%	-36%	-5%
Cc1cc(=O)[nH]c(SCC(=O)N2CCC(Cc3ccccc3)CC2)n1	i	?	6%	-5%	3%	-3%
COc1cccc(-c2nn(C)c3sc(C(=O)NCc4ccc(C)cc4)cc23)c1	i	?	?	-21%	?	-16%
COc1ccc(C(=O)OCC(=O)Nc2ccc(Cl)c(C(F)(F)F)c2)c(OC)c1OC	i	?	21µM*	-5%	21µM*	4%
O=C(OCC(=O)N1CCN(C(=O)c2ccco2)CC1)c1ccccc1OCc1ccc(Cl)cc1	i	i	23µM*	17%	16µM*	4%
COc1ccc([C@H]2C[C@H](O)[C@@H](n3cc(C4CC4)nn3)CN2Cc2cccs2)cc1	i	i	12µM*	9%	?	-4%
CCN1CCN(Cc2ccc(NC(=O)c3ccc(C)c(NC(=O)c4cncc(-c5cccs5)c4)c3)cc2C(F)(F)F)CC1	?	?	1.6µM*	21µM*	2.3µM*	18µM*
Cc1ccc(N2CCN(CC(O)COc3cccc(C)c3)CC2)cc1 (stereo not drawn)	i	i	?	1%	23µM*	-1%
